High-throughput results as filed in PubChem.
Hits are enriched below; roughly 3% of the tested compounds scored in any of these assays.
14-3-3 Bad PPI – disrupts binding of bovine 14-3-3 zeta to phospho-Bad peptide. P63103. TR-FRET 14-3-3zeta/Dy647-pBad peptide displacement, 1 h. actives 0.71% (n = 220,000). inhibition, % at 21.7 µM;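 active means inhibition above about 70%, limit read from the data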;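 further: 0% = full 14-3-3 plus peptide FRET controls and 100% = background without 14-3-3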
Target sequence (P63103 whole entry, looked up): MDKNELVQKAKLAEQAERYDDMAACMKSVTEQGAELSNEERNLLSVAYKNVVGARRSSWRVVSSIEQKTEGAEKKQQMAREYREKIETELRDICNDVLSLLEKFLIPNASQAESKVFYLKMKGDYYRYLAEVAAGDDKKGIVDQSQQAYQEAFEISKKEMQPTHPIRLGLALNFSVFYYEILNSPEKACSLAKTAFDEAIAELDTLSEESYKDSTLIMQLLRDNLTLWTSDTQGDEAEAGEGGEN
Arbovirus anti – antivirals against arbovirus infection; AID 1251; actives 0.37% (n = 200,000); arbovirus infection cell-based antiviral screen; inhibition, % at 10 µM; in the data active means inhibition above about 30%
Mcl-1 Bim block – disrupts Bim peptide binding to human Mcl-1. actives 0.1% (n = 190,000). Bead-based flow cytometry, Bim peptide-Mcl-1 binding. inhibition, % at 10 µM; in the data active means inhibition above about 40%;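 further: 0% = no compound tracer wells and 100% = peptide blocker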
Target sequence (Q07820 whole entry, looked up): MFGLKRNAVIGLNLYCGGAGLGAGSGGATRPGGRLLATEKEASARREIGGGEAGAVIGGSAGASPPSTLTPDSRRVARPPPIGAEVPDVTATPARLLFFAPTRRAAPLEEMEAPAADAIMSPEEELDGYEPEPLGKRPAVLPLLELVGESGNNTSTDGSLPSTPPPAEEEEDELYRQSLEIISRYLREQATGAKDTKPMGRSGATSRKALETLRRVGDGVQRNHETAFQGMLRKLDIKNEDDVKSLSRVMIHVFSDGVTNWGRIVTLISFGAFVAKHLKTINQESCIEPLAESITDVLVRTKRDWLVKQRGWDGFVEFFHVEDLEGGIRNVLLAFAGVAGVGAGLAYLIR
Mcl1 Noxa PPI – disrupts binding of human Mcl-1 to Noxa peptide | Q07820 | TR-FRET Mcl-1/Noxa peptide binding, 2 h | inhibition, % at 21.7 µM | actives 1.5% (n = 220,000) | AID 1022;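 active means compounds that cut the protein-peptide binding signal by more than 50% relative to plate controls in a single-dose test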;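 further: His-tagged Mcl-1 with rhodamine Noxa BH3 peptide and terbium anti-His antibody; 0% = Mcl-1 plus Noxa peptide wells and 100% = peptide-only wells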
Mcl1-Bid inh – Mcl-1/Bid interaction inhibition | Q07820 | TR-FRET Mcl-1/Bid-Dy647 peptide binding, 1536-well | inhibition, % at 21.7 µM | actives 0.97% (n = 220,000) | AID 1021;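 active means compounds that cut the binding signal by more than half at the single screening dose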;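 further: His-tagged Mcl-1 with europium anti-His antibody binding Bid BH3 peptide; 0% = Mcl-1 plus peptide wells and 100% = peptide-only wells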
* marks the source's active call; other numbers are inactive results; . = not tested or not shown; [ ] = dose if it differs, or a comment.

SMILES	14-3-3 Bad PPI	Arbovirus anti	Mcl-1 Bim block	Mcl1 Noxa PPI	Mcl1-Bid inh
NS(=O)(=O)c1ccc(N/N=C/c2ccc(O)cc2O)c([N+](=O)[O-])c1	-0.3	.	.	35.0	-2.2
O=C(CSc1nnc(SCc2cccc3ccccc23)s1)N/N=C/c1c[nH]c2ccccc12	-5.4	-10.4	20.0	18.9	-24.5
COc1ccc2nc(N3C(=O)CC(Cc4cc(C)cc(C)c4)C3=O)sc2c1 (centres undefined)	4.5	39.4*	-3.0	-18.3	-13.2
CCc1ccccc1N1CC(C(=O)O)CC1=O (centres undefined)	7.2	0.9	0.0	9.1	2.8
CCn1c(-c2cc(C3CC3)nc3ccccc23)n[nH]c1=S	32.2	9.1	-5.0	54.7*	-10.8
COc1cc(NC(=S)NC(=O)C(C)C)ccc1NC(=O)c1cc2ccccc2o1	0.1	3.9	-2.0	2.9	-23.0
C=CCNc1nc(N2CCCC2)nc2ccccc12	9.4	-8.9	-1.0	32.8	5.2
CN(C)c1nc(N(C)C)nc(N(C#N)CN2C(=O)c3ccccc3C2=O)n1	5.0	-1.1	-3.0	10.5	9.5
COc1cccc(NC(=O)c2cc(-c3ccncc3)nc3c(C)cc(C)cc23)c1	-9.7	10.2	-1.0	6.4	-33.1
CCC(CC)C(=O)NCc1ccc(OC)cc1	75.5*	-0.4	0.0	-12.1	-1.9
O=C(O)c1ccccc1-c1ccc(/C=c2\sc3nc4cc(Br)cnc4n3c2=O)o1	36.0	2.6	-2.0	90.8*	77.5*
Cc1ccc(Nc2nc(-c3cccnc3)nc3ccccc23)cc1	-2.7	.	.	42.2	10.8
CCOC(=O)c1ccc(Nc2c(OCC)c(=O)c2=O)cc1	-2.9	.	.	-2.2	-7.7
O=C(NNc1ncccc1Cl)c1c(Cl)cccc1Cl	-14.5	-5.2	-1.0	-13.3	-36.3
Cc1ccc(S(=O)(=O)C2C(=O)N(C)C3(C)CC2c2ccccc2O3)cc1 (centres undefined)	-3.9	-2.8	-5.0	-6.7	2.5
CCC1CCCCN1S(=O)(=O)c1ccc(S(=O)(=O)N(Cc2ccccn2)CC2CCCO2)cc1 (centres undefined)	-6.1	-2.8	1.0	90.0*	-14.9
O=C1Cc2ccccc2C(c2ccc(Cl)cc2)N1 (centres undefined)	-2.0	.	.	-7.0	-15.4
CC1CCc2cc(F)ccc2N1C(=O)C12CCC(C)(C(=O)O1)C2(C)C (centres undefined)	91.8*	-3.6	0.0	1.8	-0.4
Cc1cc(N/N=C/c2ccc(O)cc2)nc(NS(=O)(=O)c2ccccc2)n1	4.8	7.0	7.0	53.5*	-11.3
O=C(c1ccc([N+](=O)[O-])cc1)N1CCC(Cc2ccccc2)CC1	-0.7	0.0	0.0	8.4	5.0
COc1ccc(N=c2oc3c(OC)cccc3cc2C(=O)NCc2ccco2)c(OC)c1	16.9	-26.4	1.0	27.4	65.2*
NC(=S)Nc1ccc(F)cc1F	-1.5	.	.	-12.1	77.1*
Oc1ccc(Nc2nc3ccccc3nc2Nc2ccc(O)cc2)cc1	61.5	-41.7	1.0	82.2*	23.8
COc1ccc(OC)c(/C=N/NC(=O)CSc2cc(C)nc3c(OC)cccc23)c1	86.2*	1.0	0.0	38.7	34.7
Cc1c(NC(=O)CSc2n[nH]c(=O)n2-c2ccccc2)c(=O)n(-c2ccccc2)n1C	41.2	5.4	-3.0	27.0	-9.3
SMILES	14-3-3 Bad PPI	Arbovirus anti	Mcl-1 Bim block	Mcl1 Noxa PPI	Mcl1-Bid inh
CCc1ccccc1NC(=O)CN(C)C(=O)CSc1nc2cc(Cl)ccc2s1	-19.8	0.4	-5.0	-5.2	-6.6
CNCc1ccccc1Sc1cc(O)ccc1O	57.4	-9.2	-2.0	99.3*	39.8
CC(C)(C)c1cc(CN2CCN(CCO)CC2)cc(C(C)(C)C)c1O	20.6	-0.3	-4.0	28.4	62.3*
CCOP(=O)(O)c1ccccc1OCCOCCOc1ccccc1P(=O)(O)OCC	30.6	-3.9	-1.0	53.5*	29.5
COc1ccc(OCC(=O)N/N=c2\oc3c(OC)cccc3cc2C(N)=O)cc1	0.8	-13.8	-6.0	2.2	-120.7
CC1(OC(=O)C2CCCC2)C(=O)C=C2C=C3CCCCN3C=C2C1=O (centres undefined)	-3.9	.	.	9.6	-144.6
O=C(c1ccco1)N1CCN(S(=O)(=O)c2cccc([N+](=O)[O-])c2)CC1	-9.2	0.0	1.0	2.0	-16.9
Cc1nc(Nc2ccccc2)sc1-c1ccccc1	-5.7	33.0*	-4.0	5.6	-22.5
C[C@@H]1NC(=O)c2cc([N+](=O)[O-])cc(I)c2OCC[C@@H](C(=O)NC(CC(=O)O)C(N)=O)NC(=O)[C@H](CC(N)=O)NC1=O (some centres undefined)	2.4	-1.6	1.0	25.9	15.5
CCCN=C1N/C(=C\c2ccco2)C(=O)N1c1ccccc1	-11.2	1.0	-1.0	2.0	-44.2
COc1ccc(NC(=O)NCCCN2CCN(c3cc(C)ccc3C)CC2)cc1	7.3	-9.9	2.0	54.8*	-14.4
COC(=O)C1=C(C(=O)OC)C(c2cc(Cl)ccc2O)c2sc(=O)[nH]c2S1 (centres undefined)	-15.9	1.7	5.0	78.7*	27.0
Cc1cc(C)nc(NC(=S)Nc2cccc(Cl)c2Cl)c1	-4.0	-5.2	2.0	-9.8	-31.9
O=C(c1ccco1)N1CCN(Cc2cccc(F)c2)CC1	73.5*	11.0	1.0	32.3	21.5
COc1ccc(CNC(=O)c2ccc(-c3ccccc3)cc2)cc1	8.9	3.1	1.0	3.9	1.3
CCOc1ccc(-c2nc(N)ncc2-c2ccccc2)c(O)c1	13.8	7.6	-2.0	25.6	50.9*
COC(=O)CCC(=O)OC1(C)C(=O)C=C2C=C3CCCN3C=C2C1=O (centres undefined)	-2.1	.	.	53.6*	-47.6
CCOC(=O)C[n+]1c(C)ccc2c1CCC2	2.9	2.4	-5.0	-3.7	-7.2
COc1cccc(-n2cnc3c(sc4nc(N5CCOCC5)c5c(c43)CCCC5)c2=O)c1	-9.0	-16.2	0.0	-5.3	-12.5
Oc1ccc(/C=N/Nc2nc(-c3cccnc3)nc3ccccc23)c(O)c1	82.8*	.	.	84.1*	-10.6
O=C(NNc1c2ccccc2nc2ccccc12)c1ccc(O)cc1O	14.2	-25.1	-1.0	68.4*	55.4*
C/C(=N\NC(=O)COc1ccc([N+](=O)[O-])cc1)C(C)(C)C	6.1	81.0*	-5.0	-18.3	-6.5
Cc1ccc(NC(=O)CN2C(=O)N/C(=C/c3ccc(C)o3)C2=O)cc1	-0.5	5.5	0.0	24.1	-4.1
O=C(CSc1ccc(-c2ccco2)nn1)c1ccccc1	-9.1	8.3	-7.0	59.1*	-15.2
Cc1ccc(OCCOC(=O)CCc2nc3ccccc3c(=O)[nH]2)cc1	-16.6	4.2	0.0	1.1	-27.2
OC1CCCN(Cc2ccc3ccc4cccc5ccc2c3c45)C1 (centres undefined)	-4.4	-36.8	0.0	-21.6	3.7
O=C(CSc1ccsc1[N+](=O)[O-])N1CCN(c2ccccc2)CC1	-1.1	1.1	-5.0	64.7*	4.7
CC12COC3(C(=O)Nc4ccc5ccccc5c4)CC1CCC32C (centres undefined)	-5.9	7.7	4.0	10.1	-29.9
O=C1c2ccccc2C(Nc2ccc(S(=O)(=O)N3CCCCC3)cc2)N1c1ccccn1 (centres undefined)	.	31.5*	.	.	.
